“And” between values parts separate entries of the source, which are not always exact repeats. Equal values may be shown once. Results filed as inconclusive are left out. A number with no mark means an inactive call. The source made the active and inactive calls. Unless noted, calls come from the whole dose curve; as a rule, active = well fitted curve in the direction sought with a large enough effect; inconclusive = small, poorly fitted or top-dose-only effect, or another doubt; inactive = no such curve, though single readings can be large; an effect the other way counts as inactive or inconclusive.

Drawing on PubChem BioAssay (NCATS), this text covers outcome, Potency and max response for five compounds.

Experiment [1] is described as follows: qHTS to identify inhibitors of the type 1 interferon - major histocompatibility complex class I in skeletal muscle: primary screen against the NCATS Pharmaceutical Collection (AID 1347407).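 Note: luminescence of HiBiT knocked into endogenous HLA-B as interferon-induced MHC class I level; % is set by controls: 0 for no effect and ±100 for the full control effect.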 An outline of the steps:
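HLA-B HiBiT myoblasts, dexamethasone-free growth medium + 4 ng/ml IFN-b; compounds pinned 1 h after seeding, […] from 46 uM; 24 h, 37 C, 5% CO2; lytic HiBiT detection, 10 min RT, luminescence.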
For orientation: Quantitative high-throughput screening tests each substance at several concentrations.

The target of experiment [2] is Protein phosphatase 1D (Homo sapiens) (UniProt O15297). In words: RapidFire Mass Spectrometry qHTS Assay for Modulators of WT P53-Induced Phosphatase 1 (WIP1) (AID 1347424).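 Note: series mostly up to about 63 µM; plate controls were DMSO wells for no effect and GSK830371 inhibitor control at 10 µM for full effect.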 An outline of the steps:
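RapidFire MS readout of dephosphorylated VEPPL-S-QETFS product, with 1 uM isotope-labelled peptide standard. Reaction: 10 nM WIP1, 2 uM phosphopeptide substrate, 5 min, room temperature, after 1 h compound preincubation; stopped with 0.5% formic acid.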

Experiment [3] has the same target. The experiment is described as follows: Rhodamine-PBP qHTS Assay for Modulators of WT P53-Induced Phosphatase 1 (WIP1) (AID 1347425). Note: % of control where 0% means no effect. An outline of the steps: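 The read-out is the change in Rhodamine-PBP fluorescence (f1 - f0, ex 525/em 598 nm) as Pi is released, read each minute for 11 min. Final reaction: 5 nM WIP1, 10 uM phosphopeptide VEPPL-pS-QETFS, 10 uM Rh-PBP, 50 mM Tris-HCl pH 7.5, 30 mM MgCl2. Compound was preincubated with enzyme for 1 hour at room temperature.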

Experiment [4] can be described thus: Primary qHTS for inhibitors of La Crosse Virus (LACV) - induced cell death in SH-SY5Y cells (AID 1508616).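 Note: top concentration of the series differs between compounds; 0% = infected DMSO wells and 100% = uninfected DMSO wells; higher means more rescue of cells from virus-induced death.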 The essentials: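 Cytopathicity rescue screen: compounds pinned onto SH-SY5Y cells, which are then infected with LACV (MOI 0.01) and held 6 days at 37C. Percent activity is scaled between infected DMSO control and uninfected DMSO control.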
Experiment [5] concerns the target Calcium and integrin-binding protein 1 (Homo sapiens) (UniProt Q99828). The experiment is described as follows: Primary qHTS for Identification of Calcium Integrin Binding Protein 1 (CIB1) Competitor (AID 1508620). Note: top concentration of the series differs between compounds; % is set by controls: 0 for no effect and ±100 for the full control effect. An outline of the steps: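 Fluorescence polarization competition: GST-tagged CIB1 (1 uM final) preincubated with compound 15 min at room temperature, then FITC-labelled alphaIIb peptide (100 nM final) added. After 15 min at room temperature, polarization read at Ex 480/Em 540.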

A short description of experiment [6]: Primary qHTS for small molecule stabilizers of the endoplasmic reticulum resident proteome: Secreted ER Calcium Modulated Protein (SERCaMP) assay (AID 1508630). Note: % is set by controls: 0 for no effect and ±100 for the full control effect. The essentials:
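The SH-SY5Y reporter protocol was run at 3 concentrations up to 38.3 uM (primary) or 11 concentrations (follow-up): 16 h compound, 100 nM thapsigargin for 4 h, then extracellular luciferase luminescence.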

A short description of experiment [7]: A High-Content qHTS Against Drug Library for the Identification of Small Molecules that Inhibit DYT1 Early Onset Primary Dystonia-Associated Cell Pathology (AID 1645839; calls by dose curve; note: series mostly up to about 46 µM). The essentials: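 Cells were seeded and left for 24 h, then dosed with compound alongside tetracycline induction of mutant EGFP-TorsinA. They were incubated for 48 h, fixed in 4% paraformaldehyde, permeabilized and imaged for mislocalization (%pathology) and cell count.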

Experiment [8] deals with Cytochrome P450 2D6 (Homo sapiens) (UniProt P10635). The experiment is described as follows: Cytochrome P450 family 2 subfamily D member 6 (CYP2D6) small molecule antagonists: luciferase biochemical (cell-free) qHTS assay (AID 1645840; active = well fitted curve in the direction sought with a large enough effect in the repeat runs; an effect the other way counts as inactive or inconclusive; note: series mostly up to about 57 µM; % is set by controls: 0 for no effect and ±100 for the full control effect; nearly all actives have a fitted effect of over 55% in size). An outline of the steps:
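P450-Glo CYP2D6 system: proluciferin substrate converted by enzyme to luciferin, read by luminescence proportional to activity. Enzyme-substrate mix with compound 10 min at room temperature, then NADPH regeneration 1 h before detection reagent.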

Experiment [9] deals with Cytochrome P450 2C9 (Homo sapiens) (UniProt P11712). The experiment is described as follows: Cytochrome P450 family 2 subfamily C member 9 (CYP2C9) small molecule antagonists: luciferase biochemical (cell-free) qHTS assay (AID 1645842; active = well fitted curve in the direction sought with a large enough effect in the repeat runs; an effect the other way counts as inactive or inconclusive; note: series mostly up to about 57 µM; % is set by controls: 0 for no effect and ±100 for the full control effect; nearly all actives have a fitted effect of over 55% in size). The essentials: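 P450-Glo CYP2C9 system: proluciferin substrate with enzyme in mix containing 0.4% BSA, 10 min at room temperature, then NADPH regeneration solution added and incubated 1 h at 37C. Detection reagent stopped reaction; luminescence read after 20 min as RLU.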

Experiment [10] is described as follows: Primary qHTS for inhibitors of nuclear receptor binding SET domain protein 2 (NSD2) in an isogenic RCH-ACV NSD2 p.E1099K mutant (9B) (AID 1645876). Note: nearly all actives have a fitted effect of over 70% in size. Note: potency is the fitted concentration of half-maximal effect.
A short description of experiment [11]: qHTS to identify inhibitors of the type 1 interferon - major histocompatibility complex class I in skeletal muscle: primary screen against the NCATS Mechanism Interrogation Plate v5.0 (MIPE) Libary (AID 1347411).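 Note: plate controls were vehicle for no effect and reference inhibitor for full effect; nearly all actives have a fitted effect of over 65% in size.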 An outline of the steps:
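HLA-B HiBit myoblasts, dexamethasone-free medium + 4 ng/ml IFN-b, 24 h compound, 11-pt 1:3 from 46 uM final. Readout: Nano-Glo HiBiT lytic luminescence after 10 min lysis, RT.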

Experiment [12] is described as follows: Primary qHTS for inhibitors of nuclear receptor binding SET domain protein 2 (NSD2) in an RCH-ACV wild type WT cells (2C) (AID 1645877). Note: nearly all actives have a fitted effect of over 70% in size. Note: potency is the fitted concentration of half-maximal effect.
For experiment [13], the target named is Calcium and integrin-binding protein 1 (Homo sapiens) (UniProt Q99828). The experiment is described as follows: Confirmatory qHTS for Identification of Calcium Integrin Binding Protein 1 (CIB1) Competitor (AID 1508617). Note: % is set by controls: 0 for no effect and ±100 for the full control effect; nearly all actives have a fitted effect of over 65% in size. An outline of the steps:
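Compounds at up to 114 uM final met 1 uM GST-tagged CIB1 for 15 min at room temperature (HEPES pH 7.4, 5 mM CaCl2). FITC-labelled alphaIIb peptide, 100 nM, added; polarization read after 15 min more.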

The nature of experiment [14]: Counterscreen qHTS for small molecule stabilizers of the endoplasmic reticulum resident proteome: GLuc-NoTag assay (AID 1508627).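 Note: SH-SY5Y cells given compound then 100 nM thapsigargin to empty ER calcium; series mostly up to about 76 µM; 0% = thapsigargin alone and -100% = DMSO vehicle control.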 The essentials:
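Counterscreen line: SH-SY5Y-GLuc-NoTag. Seed, 5 h; compound, 19 h; thapsigargin 100 nM, 4 h; 37C/5% CO2. Readout: secreted GLuc luminescence, coelenterazine 0.07x final, no lysis.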

The nature of experiment [15]: Confirmatory qHTS for small molecule stabilizers of the endoplasmic reticulum resident proteome: Secreted ER Calcium Modulated Protein (SERCaMP) assay (AID 1508628). Note: series mostly up to about 76 µM; % is set by controls: 0 for no effect and ±100 for the full control effect; nearly all actives have a fitted effect of over 40% in size. The essentials: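 GLuc-SERCaMP-expressing SH-SY5Y cells, pretreated 16 h with compound, are challenged with thapsigargin to empty ER calcium stores; after 4 h, coelenterazine is added directly to the medium and luminescence is imaged.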

Experiment [16] is described as follows: Cell Viability qHTS for small molecule stabilizers of the endoplasmic reticulum resident proteome (AID 1508629).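 Note: compound exposure about 46 h in total before the viability read; % is set by controls: 0 for no effect and ±100 for the full control effect.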 Particulars: cell viability counter-screen, 100 nM thapsigargin for final 4 h. The text has this: Assay Provider: Brandon K. Harvey Ph.D.
National Institute on Drug Abuse, National Institutes of Health, Baltimore, MD
Endoplasmic reticulum (ER) dysregulation is associated with human pathologies including neurodegenerative, cardiovascular, muscular, and diabetic conditions. Maintenance of ER calcium is critical for functions of the ER and its depletion can lead to loss of ER resident proteins, in a process termed exodosis. Therapeutic compounds capable of attenuating the redistribution of ER proteins under pathological conditions may slow or stop disease progression. To identify such compounds, we performed a quantitative high-throughput screen (qHTS) using the SERCaMP assay, which monitors secretion of ER resident proteins triggered by calcium depletion.
SERCaMP was initially developed as a reporter of ER calcium homeostasis using a Gaussia luciferase with a modified signal peptide and carboxy-terminus (GLuc-SERCaMP), modifications that confer secretion of the reporter in response to ER calcium depletion (Henderson et al., 2014). The assay was used to screen 9,501 compounds, including a collection of drugs approved by the FDA (US), EMA (EU), NHI (Japan), and HC (Canada) regulatory agencies (Huang et al., 2011). Since the SERCaMP reporter reflects the exodosis phenomenon (Trychta et al., 2018a), compounds identified in the screen have the potential to prevent exodosis by different mechanisms such as stabilizing ER calcium or augmenting ERS retrieval.
1. Henderson, M.J., Wires, E.S., Trychta, K.A., Richie, C.T., and Harvey, B.K. (2014). SERCaMP: a carboxy-terminal protein modification that enables monitoring of ER calcium homeostasis. Mol Biol Cell 25, 2828-2839.
2. Huang, R., Southall, N., Wang, Y., Yasgar, A., Shinn, P., Jadhav, A., Nguyen, D.T., and Austin, C.P. (2011). The NCGC pharmaceutical collection: a comprehensive resource of clinically approved drugs enabling repurposing and chemical genomics. Sci Transl Med 3, 80ps16.
3. Trychta, K.A., Back, S., Henderson, M.J., and Harvey, B.K. (2018a). KDEL Receptors Are Differentially Regulated to Maintain the ER Proteome under Calcium Deficiency. Cell Rep 25, 1829-1840 e1826.
SEQUENCE No. (1, 2, 3, etc.); […] (e.g., Cells, Incubation, Reagent, etc.); VALUE and DESCRIPTION.
1; Reagent; 5 uL; 1000 SH-SY5Y cells per wells
3; Compound; 23 nL; Control inhibitor / compound library
5; Reagent; 100 nM; Thapsigargin
7; Reagent; 5 uL; CellTiter-Glo (Promega)
8; Time; 10 min; room temperature
9; Detection; Luminescence; ViewLux imaging system
NOTES (numbers refer to sequence above)
1; SH-SY5Y human neuroblastoma cells stably expressing GLuc-SERCaMP (SH-SY5Y-GLuc-ASARTDL) cells were seeded in 1,536 well white tissue culture treated plates (Corning, Cat# 7464) in DMEM-high glucose-sodium pyruvate (ThermoFisher Scientific, Cat #10569) supplemented with 10% bovine growth serum (Hyclone), 10 U/ml penicillin (Gibco), 10 ug/ml streptomycin (Gibco), and 20 mM HEPES.
2; Assay plates were incubated for 5 hr at 37C in a humidified incubator containing 5% CO2.
3; qHTS libraries (23 nl, final concentrations of 1.53 uM, 7.67 uM, 38.3 uM) or controls (neutral control: DMSO, positive control: dantrolene) were added using a Kalypsis pin-tool Robotic System equipped with 1536 pinheads.
4; Cells were then incubated for 42 hours at 37C, 5% CO2. […]
7; Cell viability was measured using the CellTiter-Glo Luminescent Cell Viability Assay (Promega). […]
9; Luminescence was measured using a ViewLux CCD imaging system (Perkin Elmer) equipped with clear filters.

Cytochrome P450 2C9 (Homo sapiens), sequence (P11712 whole entry, looked up): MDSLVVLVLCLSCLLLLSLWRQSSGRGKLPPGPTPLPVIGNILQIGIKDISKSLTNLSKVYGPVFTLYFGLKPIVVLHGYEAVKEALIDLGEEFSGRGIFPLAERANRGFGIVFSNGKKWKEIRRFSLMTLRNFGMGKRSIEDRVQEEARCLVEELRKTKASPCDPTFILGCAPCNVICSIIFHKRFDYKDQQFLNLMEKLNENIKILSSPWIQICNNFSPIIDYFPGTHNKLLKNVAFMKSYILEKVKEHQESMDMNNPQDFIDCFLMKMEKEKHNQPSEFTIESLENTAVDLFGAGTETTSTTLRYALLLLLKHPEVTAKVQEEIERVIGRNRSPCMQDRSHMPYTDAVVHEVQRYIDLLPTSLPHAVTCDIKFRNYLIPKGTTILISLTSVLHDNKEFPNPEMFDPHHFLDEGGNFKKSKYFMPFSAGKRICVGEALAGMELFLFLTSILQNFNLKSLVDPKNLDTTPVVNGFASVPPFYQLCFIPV
Calcium and integrin-binding protein 1 (Homo sapiens), sequence (Q99828 whole entry, looked up): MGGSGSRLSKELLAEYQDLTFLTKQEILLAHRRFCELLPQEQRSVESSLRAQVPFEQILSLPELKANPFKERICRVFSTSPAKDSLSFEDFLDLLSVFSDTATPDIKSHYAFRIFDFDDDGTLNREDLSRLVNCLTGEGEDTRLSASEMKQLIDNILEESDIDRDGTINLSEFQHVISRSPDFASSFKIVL
Cytochrome P450 2D6 (Homo sapiens), sequence (P10635 whole entry, looked up): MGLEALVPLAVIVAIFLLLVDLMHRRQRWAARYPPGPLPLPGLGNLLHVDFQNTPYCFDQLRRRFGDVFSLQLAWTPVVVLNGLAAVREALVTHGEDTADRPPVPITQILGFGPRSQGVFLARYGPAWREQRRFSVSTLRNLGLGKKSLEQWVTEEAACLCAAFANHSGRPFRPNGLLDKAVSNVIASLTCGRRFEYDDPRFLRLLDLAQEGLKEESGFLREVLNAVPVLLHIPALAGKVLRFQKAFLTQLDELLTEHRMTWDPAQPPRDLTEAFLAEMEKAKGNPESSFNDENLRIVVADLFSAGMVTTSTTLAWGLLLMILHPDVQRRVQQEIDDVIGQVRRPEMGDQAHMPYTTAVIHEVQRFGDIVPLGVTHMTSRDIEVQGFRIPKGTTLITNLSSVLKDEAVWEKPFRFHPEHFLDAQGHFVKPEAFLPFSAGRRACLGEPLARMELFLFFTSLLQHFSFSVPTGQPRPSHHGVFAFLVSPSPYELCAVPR
Protein phosphatase 1D (Homo sapiens), sequence (O15297 whole entry, looked up): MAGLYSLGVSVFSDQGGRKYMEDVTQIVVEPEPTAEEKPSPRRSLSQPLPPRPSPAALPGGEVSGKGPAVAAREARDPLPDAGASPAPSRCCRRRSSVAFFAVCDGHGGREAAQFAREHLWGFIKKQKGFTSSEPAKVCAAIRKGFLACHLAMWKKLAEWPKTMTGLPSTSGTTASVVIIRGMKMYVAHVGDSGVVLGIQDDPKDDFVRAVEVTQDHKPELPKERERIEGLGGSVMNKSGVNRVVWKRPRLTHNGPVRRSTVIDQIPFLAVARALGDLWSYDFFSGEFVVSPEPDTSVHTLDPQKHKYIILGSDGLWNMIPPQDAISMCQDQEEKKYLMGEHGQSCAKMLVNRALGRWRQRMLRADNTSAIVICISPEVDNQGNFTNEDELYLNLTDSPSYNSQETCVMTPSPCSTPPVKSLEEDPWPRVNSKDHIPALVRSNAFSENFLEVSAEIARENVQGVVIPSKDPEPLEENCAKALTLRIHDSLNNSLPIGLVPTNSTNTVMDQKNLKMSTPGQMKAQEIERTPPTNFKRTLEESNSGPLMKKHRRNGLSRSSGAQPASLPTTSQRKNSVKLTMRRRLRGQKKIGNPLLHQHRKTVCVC

On to `FC(F)(F)C(Cl)Br` (stereo not given), for which the compound was called inactive in experiment [1], in [2], in experiment [3], in experiment [4], in [5] and in experiment [6]. Further, the Potency entry in experiment [7], in experiment [8], in [9] and in experiment [10] was “inactive” throughout.
As to `O=c1[nH]c(=O)n([C@H]2C[C@H](O)[C@@H](CO)O2)cc1I`, the call in experiment [1], in [11], in experiment [2], in experiment [3], in experiment [4] and in [5] was inactive. The outcome in experiment [6] was inactive. Also, the Potency entry in experiment [8] and in experiment [9] was “inactive” in each case. For the same compound, the Potency in experiment [10] was 3.35 µM (active) and 662 nM (active); in experiment [12] it was 2.99 µM (active) and 662 nM (active).
Regarding `O=C(O)Cc1ccc(CCNS(=O)(=O)c2ccc(Cl)cc2)cc1`, the result in experiment [1], in experiment [2], in experiment [3], in experiment [4], in experiment [13] and in experiment [6] was inactive. Further, in [8], the Potency entry was “inactive”.
With `Cc1ccc2c(c1)c1c3n2CCNC3CCC1` (stereo not given), the compound was called inactive in [1], in [2], in [3], in experiment [4], in experiment [5] and in [14]. In experiment [6], the outcome was inactive. Moreover, the Potency result in experiment [15] and in experiment [10] was “inactive” each time.
On to `COc1ccc(C(=O)N2CCN(CC(=O)N3CCOCC3)CC2)cc1`, for which the compound was classed as inactive in [1], in [2], in [3], in [4], in experiment [5] and in experiment [14]. For the same compound, the Potency entry in experiment [15], in [7], in experiment [8], in experiment [9], in experiment [10] and in [12] was “inactive” in each case. Moreover, in [16], the max response is 17.3%.
